We go through ten compounds from PubChem BioAssay (NCI).

Compounds without any hit were thinned out: in the full panel of roughly 79,000, 15% have a hit. A number with no mark means an inactive call. The source made the active and inactive calls. Cut-off read from the data, not from the text of the source: active = growth inhibition above about 70%; inactive = the rest.

The nature of assay [1]: NCI Yeast Anticancer Drug Screen. Data for the rad50 strain (AID 155).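 Note: 0% = growth of vehicle-only cultures of the same strain.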 The note with it: S. cerevisiae rad50 strain growth inhibition, stronger effect = higher value. A digest of the protocol:
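A DNA repair-deficient yeast mutant serves as the test organism; compound-induced growth inhibition is calculated against vehicle-treated cells.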

The nature of assay [2]: NCI Yeast Anticancer Drug Screen. Data for the mec2-1 strain (AID 157). The note with it: S. cerevisiae mec2-1 strain, stronger effect = higher value. A digest of the protocol: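 mec2-1 yeast strain, carrying an alteration in DNA damage repair or cell cycle control, was exposed to compounds; growth inhibition was measured relative to vehicle-treated controls.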
Assay [3] in a line: NCI Yeast Anticancer Drug Screen. Data for the sgs1 mgt1 strain (AID 161).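 Note: 0% = growth of cultures given vehicle only.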 The note with it: S. cerevisiae sgs1 mgt1 strain, stronger effect = higher value. A digest of the protocol:
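Yeast cells carrying a defined DNA-repair defect were exposed to test compounds. Growth inhibition was measured relative to vehicle-treated controls.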

The nature of assay [4]: NCI Yeast Anticancer Drug Screen. Data for the cln2 rad14 strain (AID 165).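 Note: 0% = growth equal to vehicle treated cultures.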 The note with it: S. cerevisiae cln2 rad14 strain, stronger effect = higher value. A digest of the protocol: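 Yeast carrying cln2 and rad14 alterations (cell cycle control and DNA damage repair) were exposed to compounds. Growth inhibition was measured against vehicle-treated controls.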
Assay [5] can be described thus: NCI Yeast Anticancer Drug Screen. Data for the bub3 strain (AID 167). The note with it: S. cerevisiae bub3 mutant strain, stronger effect = higher value. A digest of the protocol:
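Inhibition values come from growth of compound-treated mutant yeast normalised to vehicle-treated controls.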

Assay [6] is described as follows: NCI Yeast Anticancer Drug Screen. Data for the mlh1 rad18 strain (AID 175). The note with it: S. cerevisiae mlh1 rad18 strain growth inhibition, stronger effect = higher value. A digest of the protocol: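 Growth inhibition of the yeast strain was measured after compound exposure and expressed relative to vehicle-treated controls. The strain carries defined defects in DNA damage repair.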

The mark [7] stands for this setting: at 5.0 µM (retest, dose inferred, filed as 0.5).
Where [8] appears, read: at 50.0 µM (retest, dose inferred, filed as 5.0).

In the case of `CCOC(=O)/C(C#N)=C/c1ccccc1Br`, the growth inhibition in assay [1] (setting [7]) is 11%; in assay [1] (setting [8]), 18%; in assay [1] (at 50.0 µM) it was 50%; in assay [2] (setting [7]), -19%; in assay [2] (setting [8]), 3%; in assay [2] (at 50.0 µM) it was 20.4%. Also, the growth inhibition is 7% in assay [3] (setting [7]); 13% in assay [3] (setting [8]); -0.75% in assay [3] (at 50.0 µM); 39% in assay [4] (setting [7]); 17% in assay [4] (setting [8]); 3.6% in assay [4] (at 50.0 µM). Moreover, the growth inhibition is 31% in assay [5] (setting [7]); 20% in assay [5] (setting [8]); 1.2% in assay [5] (at 50.0 µM); -9% in assay [6] (setting [7]); -4% in assay [6] (setting [8]); 6.6% in assay [6] (at 50.0 µM).
Take `CC(=O)OC(OC(C)=O)c1ccc([N+](=O)[O-])s1`: the growth inhibition was -77% in assay [1] (setting [7]); 100% (active) in assay [1] (setting [8]); 99.4% (active) in assay [1] (at 50.0 µM); -18% in assay [2] (setting [7]); 100% (active) in assay [2] (setting [8]); 99.4% (active) in assay [2] (at 50.0 µM). Further, the growth inhibition was 10% in assay [3] (setting [7]); 100% (active) in assay [3] (setting [8]); 99.5% (active) in assay [3] (at 50.0 µM); 1% in assay [4] (setting [7]); 99% (active) in assay [4] (setting [8]); 99.1% (active) in assay [4] (at 50.0 µM). Also, the growth inhibition in assay [5] (setting [7]) was -7%; in assay [5] (setting [8]), 100% (active); in assay [5] (at 50.0 µM) it was 99.5% (active); in assay [6] (setting [7]) it was 19%; in assay [6] (setting [8]), 100% (active); in assay [6] (at 50.0 µM), 99.5% (active).
As for `Cc1cn(C2OC(CO)C(O)C(O)C2N)c(=O)[nH]c1=O` (stereo not given), the growth inhibition in assay [1] (setting [7]) is 0%; in assay [1] (setting [8]), -2%; in assay [1] (at 50.0 µM), 86.5% (active); in assay [2] (setting [7]), 3%; in assay [2] (setting [8]), 10%; in assay [2] (at 50.0 µM), 70.3% (active). Further, the growth inhibition is 1% in assay [3] (setting [7]); 8% in assay [3] (setting [8]); 56.5% in assay [3] (at 50.0 µM); -4% in assay [4] (setting [7]); 0% in assay [4] (setting [8]); 61.6% in assay [4] (at 50.0 µM). The growth inhibition in assay [5] (setting [7]) was -8%; in assay [5] (setting [8]) it was -13%; in assay [5] (at 50.0 µM) it was 93.9% (active); in assay [6] (setting [7]), -4%; in assay [6] (setting [8]), -3%; in assay [6] (at 50.0 µM), 92.5% (active).
With `COC(=O)C1(c2ccc(N(C)C)cc2OC)CCCN(C(=O)Oc2ccccc2[N+](=O)[O-])CCc2c1[nH]c1ccccc21` (stereo not given), the growth inhibition in assay [1] (setting [7]) was 69%; in assay [1] (setting [8]) it was 71% (active); in assay [1] (at 50.0 µM), 74.9% (active); in assay [2] (setting [7]), 83% (active); in assay [2] (setting [8]), 80% (active); in assay [2] (at 50.0 µM), 66.8%. For the same compound, the growth inhibition was 52% in assay [3] (setting [7]); 55% in assay [3] (setting [8]); 72.8% (active) in assay [3] (at 50.0 µM); 39% in assay [4] (setting [7]); 52% in assay [4] (setting [8]); 50.5% in assay [4] (at 50.0 µM). Also, the growth inhibition in assay [5] (setting [7]) is 53%; in assay [5] (setting [8]), 85% (active); in assay [5] (at 50.0 µM), 42%; in assay [6] (setting [7]) it was 83% (active); in assay [6] (setting [8]), 88% (active); in assay [6] (at 50.0 µM) it was 75.2% (active).
`Cc1cccc(-c2nnc(-c3cccc(C)c3)o2)c1`: the growth inhibition in assay [1] (setting [7]) is 39%; in assay [1] (setting [8]), 44%; in assay [1] (at 50.0 µM) it was 54.8%; in assay [2] (setting [7]), 30%; in assay [2] (setting [8]) it was 43%; in assay [2] (at 50.0 µM), 14.7%. Besides, the growth inhibition is 19% in assay [3] (setting [7]); 47% in assay [3] (setting [8]); 63.6% in assay [3] (at 50.0 µM); 53% in assay [4] (setting [7]); 33% in assay [4] (setting [8]); 43.2% in assay [4] (at 50.0 µM). Also, the growth inhibition is 54% in assay [5] (setting [7]); 66% in assay [5] (setting [8]); 55% in assay [5] (at 50.0 µM); 32% in assay [6] (setting [7]); 44% in assay [6] (setting [8]); 23.4% in assay [6] (at 50.0 µM).
Regarding `COc1cccc(/C=C2/Sc3scc(-c4ccccc4)[n+]3C2=O)c1O`, the growth inhibition is 14% in assay [1] (setting [7]); 20% in assay [1] (setting [8]); 80.4% (active) in assay [1] (at 50.0 µM); -9% in assay [2] (setting [7]); 21% in assay [2] (setting [8]); 55.6% in assay [2] (at 50.0 µM). The growth inhibition was -5% in assay [3] (setting [7]); 23% in assay [3] (setting [8]); 82.3% (active) in assay [3] (at 50.0 µM); -12% in assay [4] (setting [7]); 18% in assay [4] (setting [8]); 61.8% in assay [4] (at 50.0 µM). Further, the growth inhibition was -17% in assay [5] (setting [7]); 64% in assay [5] (setting [8]); 93.1% (active) in assay [5] (at 50.0 µM); 12% in assay [6] (setting [7]); 66% in assay [6] (setting [8]); 94.1% (active) in assay [6] (at 50.0 µM).
As to `C/C(=N\NC(=S)N1CCCC1)c1cnccn1`, the growth inhibition in assay [1] (setting [7]) was 61%; in assay [1] (setting [8]), 98% (active); in assay [1] (at 50.0 µM) it was 98.8% (active); in assay [2] (setting [7]) it was 56%; in assay [2] (setting [8]), 99% (active); in assay [2] (at 50.0 µM), 99% (active). The growth inhibition in assay [3] (setting [7]) was 77% (active); in assay [3] (setting [8]) it was 98% (active); in assay [3] (at 50.0 µM), 99.3% (active); in assay [4] (setting [7]) it was 74% (active); in assay [4] (setting [8]) it was 98% (active); in assay [4] (at 50.0 µM), 97.7% (active). In addition, the growth inhibition is 33% in assay [5] (setting [7]); 97% (active) in assay [5] (setting [8]); 99% (active) in assay [5] (at 50.0 µM); 80% (active) in assay [6] (setting [7]); 98% (active) in assay [6] (setting [8]); 99.1% (active) in assay [6] (at 50.0 µM).
Take `COc1ccc(C2Cc3cc(OC)ccc3C2=O)cc1` (stereo not given): the growth inhibition was 13% in assay [1] (setting [7]); 94% (active) in assay [1] (setting [8]); 45.5% in assay [1] (at 50.0 µM); 9% in assay [2] (setting [7]); 98% (active) in assay [2] (setting [8]); 29.4% in assay [2] (at 50.0 µM). The growth inhibition is 17% in assay [3] (setting [7]); 95% (active) in assay [3] (setting [8]); 56.5% in assay [3] (at 50.0 µM); 19% in assay [4] (setting [7]); 95% (active) in assay [4] (setting [8]); 23.6% in assay [4] (at 50.0 µM). The growth inhibition in assay [5] (setting [7]) is 32%; in assay [5] (setting [8]) it was 97% (active); in assay [5] (at 50.0 µM) it was 96% (active); in assay [6] (setting [7]) it was 10%; in assay [6] (setting [8]), 97% (active); in assay [6] (at 50.0 µM), 57.4%.
Regarding `Cc1ccc(C2CC(c3cccc([N+](=O)[O-])c3)=Nc3ccccc3S2)cc1` (stereo not given), the growth inhibition in assay [1] (setting [7]) was 0%; in assay [1] (setting [8]), 19%; in assay [1] (at 50.0 µM) it was 57.5%; in assay [2] (setting [7]), 0%; in assay [2] (setting [8]), 31%; in assay [2] (at 50.0 µM), 15.9%. Also, the growth inhibition in assay [3] (setting [7]) was -1%; in assay [3] (setting [8]) it was 46%; in assay [3] (at 50.0 µM), 57.3%; in assay [4] (setting [7]), -6%; in assay [4] (setting [8]) it was -4%; in assay [4] (at 50.0 µM) it was 36.4%. Besides, the growth inhibition in assay [5] (setting [7]) was 11%; in assay [5] (setting [8]), 78% (active); in assay [5] (at 50.0 µM), 88% (active); in assay [6] (setting [7]) it was 2%; in assay [6] (setting [8]), 29%; in assay [6] (at 50.0 µM) it was 60.8%.
On to `O=C(O)c1ccc2cc3ccccc3cc2c1`, for which the growth inhibition in assay [1] (setting [7]) is -16%; in assay [1] (setting [8]), 65%; in assay [1] (at 50.0 µM) it was 75.9% (active); in assay [2] (setting [7]) it was 5%; in assay [2] (setting [8]) it was 48%; in assay [2] (at 50.0 µM), 47.4%. Besides, the growth inhibition is -10% in assay [3] (setting [7]); 50% in assay [3] (setting [8]); 63% in assay [3] (at 50.0 µM); -49% in assay [4] (setting [7]); 42% in assay [4] (setting [8]); 61.9% in assay [4] (at 50.0 µM). In addition, the growth inhibition was -29% in assay [5] (setting [7]); 30% in assay [5] (setting [8]); 62.4% in assay [5] (at 50.0 µM); -24% in assay [6] (setting [7]); 58% in assay [6] (setting [8]); 54.1% in assay [6] (at 50.0 µM).
